Bioassay records as filed in PubChem BioAssay.
BoNT F protease: blocks Botulinum neurotoxin F light chain protease. Multiplex microsphere protease cleavage assay, flow cytometry. inhibition, % at 10 µM. 360,000 tested, 0.22% active. AID 588497; in the data active = inhibition above about 35%, passing the limit was not always enough; inconclusive = no clear call, values can overlap the other calls
Anthrax LF prot: inhibitors of Bacillus anthracis lethal factor protease | P15917 | multiplex microsphere protease cleavage assay, LF | inhibition, % at 10 µM | 360,000 tested, 0.12% active | AID 588501
VHR inh abs: blocks human VHR1 dual specificity phosphatase; P51452; recombinant VHR phosphatase, pNPP absorbance; inhibition, % at 13.3 µM; 290,000 tested, 0.52% active; AID 1654; in the data active = inhibition above about 50%
Target sequence (P51452 whole entry, looked up): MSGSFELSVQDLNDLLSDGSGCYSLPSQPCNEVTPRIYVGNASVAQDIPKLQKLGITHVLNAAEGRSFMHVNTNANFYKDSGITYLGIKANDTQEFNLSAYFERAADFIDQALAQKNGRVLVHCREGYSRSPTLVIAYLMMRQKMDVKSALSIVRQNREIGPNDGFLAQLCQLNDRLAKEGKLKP
MazEF act: increases E. coli MazEF RNase cleavage of RNA | 350,000 tested, 0.32% active | FAM/BHQ RNA-DNA oligo cleavage fluorescence, 5 h | AID 504720 | P0AE70 | activation, % at 20 µM; in the data active = activation above about 50%
Target sequence (P0AE70 whole entry, looked up): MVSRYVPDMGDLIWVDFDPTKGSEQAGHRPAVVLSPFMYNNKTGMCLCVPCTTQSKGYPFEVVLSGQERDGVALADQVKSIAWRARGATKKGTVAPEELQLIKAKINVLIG
BoNT A protease: BoNT A light chain protease inhibition. multiplex microsphere protease substrate cleavage, flow cytometry. inhibition, % at 10 µM. 360,000 tested, 0.17% active. AID 588499
Autofluor counter: flagged as autofluorescent in microsphere protease counterscreen | compound autofluorescence counterscreen, microsphere flow cytometry; hits give high values | fluorescence intensity (test concentration not listed) | 360,000 tested, 3.1% active | AID 624483; in the data active = fluorescence intensity above about 16000; inconclusive = no clear call, values can overlap the other calls
Of the large screens only hits and unclear results are named; the others gave an inactive call. Sampled rows, rich in hits. Any-hit rate of the full collection: about 4%. Rule as the data show it, unless noted: active = inhibition above about 30%; inconclusive = no clear call, values can overlap the other calls; inactive = below that.

COc1ccc(NC(=O)CN(C)C(C)C(=O)N2CCCCC2)cc1 (stereo not given)	Autofluor counter 21556
C[C@@H](C(=O)Nc1ccc2ccccc2c1)[C@H]1C[C@]1(C)[C@H](NC(=O)OCc1ccccc1)c1ccccc1	none
Cc1ccc(/C(O)=C2\C(=O)C(=O)N(CCN(C)C)C2c2ccccc2F)cc1 (stereo not given)	BoNT A protease inconclusive, Autofluor counter 20048
CCCOc1ccccc1N1C(=O)CC(N2CCOCC2)C1=O (stereo not given)	Autofluor counter 23760
Cc1c(Cc2ccccc2)c(=O)n2c([nH]c3ccccc32)c1C#N	none
N#CCCN1CCN(C(=S)c2ccc(-c3ccc(Cl)cc3)o2)CC1	BoNT A protease inconclusive, Autofluor counter 20131
O=C(CSc1nnc2scc(-c3ccc(Cl)cc3)n12)NCc1ccc2c(c1)OCO2	Autofluor counter 24173
CSc1nnc(-c2cccn(Cc3ccccc3)c2=O)o1	none
Cc1nc2ccccc2c(=O)n1-c1nccs1	none (no result: VHR inh abs, MazEF act)
CNC(=O)c1csc(-c2ccc(C)cc2)n1	Autofluor counter 20516
Cc1nn(-c2ccccc2)c(OC(=O)c2cccs2)c1S(=O)(=O)c1ccc([N+](=O)[O-])cc1	Autofluor counter 16331
O=S(=O)(c1cccc(S(=O)(=O)N2CCC(N3CCCCC3)CC2)c1)N1CCOCC1	none (no result: BoNT F protease, Anthrax LF prot, MazEF act, BoNT A protease, Autofluor counter)
N#CCCn1cc(/C=C(\C#N)c2nc3ccccc3s2)c(-c2ccc(F)cc2)n1	MazEF act 53
O=C1C2C3C=CC(C2C(=O)N1CCCO)C1C2C(=O)N(CCCO)C(=O)C2C31 (stereo not given)	Autofluor counter 21305
CSCc1ccc(C(=O)NCc2ccccc2)cc1	none
O=C(NN1CCCCC1)c1ccccc1	none
O=C1CC(=O)CC(c2ccccc2)C1	none
CC(C(=O)NC1CCCC1)N1C(=O)c2cccc3cccc1c23 (stereo not given)	Autofluor counter inconclusive
COc1ccccc1Cn1c(=S)[nH]c2cc(C(=O)N3CCCC3)ccc2c1=O	none
O=C1C=C(Nc2ccc(O)cc2)CC(c2ccco2)C1 (stereo not given)	BoNT A protease inconclusive, Autofluor counter 23693
Cc1cc(NC(=O)c2ccco2)ccc1NC(=O)c1ccco1	none
Cc1ccc(S(=O)(=O)c2cc3c(=O)n4ccccc4nc3n(C)c2=N)cc1	Autofluor counter 18992
COc1ccc(C(=O)O/N=C/c2c(C(F)(F)F)nn(C)c2SCc2ccccc2Cl)cc1	Autofluor counter 22636
Oc1c(C=C2N=c3ccccc3=N2)sc(=S)n1-c1ccccc1	BoNT A protease 44
COC(=O)C(O)(CC(=O)c1ccc(OC)cc1)C(F)(F)F (stereo not given)	none
COc1ccc(NC(=O)COC(=O)CN2C(=O)NC(C)(C)C2=O)cc1	none (no result: VHR inh abs)
CCOC(=O)C1=C(CC)Nc2ccccc2N=C1NC(=O)c1ccc(S(=O)(=O)N(C)C)cc1	none
Cc1cc(C)c(OCC(=O)OCC(=O)N2CCc3ccccc3C2)c(C)c1	none (no result: VHR inh abs)
O=C(/C=C/c1ccco1)Nc1ccccc1N1CCCC1	none
O=C(CN1C(=O)c2ccccc2S1(=O)=O)N1CCOCC1	Autofluor counter 20391
CCn1c(-c2cccnc2Cl)nc2ccccc21	Autofluor counter 23168
Cc1ccc(NC(=O)N(CCCN2CCOCC2)Cc2cccnc2)cc1C	none
CCc1c(C)c2ccc(OCC(=O)OC(C)C)c(C)c2oc1=O	Autofluor counter 24390
CC(C)c1ccccc1N1CC(C(=O)O)CC1=O (stereo not given)	Autofluor counter 21241
CCCN(CCC)S(=O)(=O)c1ccc(C(=O)N2CCCc3ccccc32)cc1	Autofluor counter 22837
Cc1nc(NCCN2CCOCC2)c2nnn(Cc3ccccc3Cl)c2n1	none
COCCn1c(COc2ccc(Cl)cc2)nnc1SCC(N)=O	Autofluor counter 22516
Fc1cccc(Cl)c1CNc1ccc(N2CCCC2)cc1	none
C=CCn1c(COc2ccccc2-c2ccccc2)nnc1SCC(=O)NC(=O)NCc1ccco1	Autofluor counter 21241
CN(C)CCN(C)C1CN(CCc2ccccc2)S(=O)(=O)C1 (stereo not given)	none (no result: VHR inh abs, MazEF act)
COc1ccc(Oc2nc3ccccc3n(C)c2=O)cc1	Autofluor counter 16246
C=CCn1c(SCC(=O)c2cc(C)n(C(C)COC)c2C)nc2sc(C)c(C)c2c1=O (stereo not given)	BoNT A protease inconclusive, Autofluor counter 19713
O=C(NC(Cc1ccccc1)C(=O)N1CCC2(CC1)OCCO2)C1CCCCC1 (stereo not given)	none
Cc1ccc(NC(=O)CSCc2cc(=O)n3ccsc3n2)c(C)c1	none
COc1cccc(C(=O)N2CCCc3ccccc32)c1	Autofluor counter 17528
CCN1CCN(C(=S)c2ccc(OCC(=O)N3CCOCC3)cc2)CC1	Autofluor counter 19327
Nc1nc(Sc2ccc([N+](=O)[O-])c3nonc23)c2[nH]cnc2n1	MazEF act 60 (no result: VHR inh abs)
CC1CCCC(NC(=O)COC(=O)Cc2ccc(Cl)cc2)C1C (stereo not given)	none (no result: VHR inh abs)
Cc1c(NCc2ccccc2O)c(=O)n(-c2ccccc2)n1C	none
CC[n+]1c(/C=C/c2ccc(N(C)C)cc2)ccc2ccccc21	none
CC(C)(C)NC(=O)COc1ccc(CNn2nnnc2N)cc1	none
CC(=O)CSc1nc2cc3c(cc2cc1C#N)OCCO3	MazEF act 80
Cc1cccc(NC(=S)NNC(=O)c2ccco2)c1	none
Cc1cccc(CCNS(=O)(=O)c2ccc3c(c2)oc(=O)n3C)c1	Autofluor counter inconclusive
O=C(CN1CCc2ccccc2C1)NCc1ccco1	Autofluor counter 19256
C=CCn1c(=O)[nH]c2cc(C(=O)N3CCN(c4cc(C)ccc4C)CC3)ccc2c1=O	Autofluor counter 16226
O=C(NCc1cccc(C(F)(F)F)c1)C1CC2Cn3c(nc4ccccc43)C2N1Cc1ccccc1 (stereo not given)	none (no result: VHR inh abs)
O=C(CCSCCc1ccccn1)Nc1ccccn1	none
COc1ccc2c(C)cc(N3CCCCCC3)nc2c1	none
CCSc1nnc([C@H](Cc2ccccc2)NC(=O)OC(C)(C)C)o1	Autofluor counter 23861
CCC(SCC(=O)OC)C(=O)Nc1nnc(C(C)C)s1 (stereo not given)	none
O=C1CCC2c3ccc4ccccc4c3CCN12 (stereo not given)	Autofluor counter 20473
CN(C1CCCCC1)S(=O)(=O)Cc1ccccc1	Autofluor counter 22622
Cc1noc(C)c1CSc1nc2sc(C)c(C)c2c(=O)n1-c1ccccc1	none
CCOc1cccc(-c2nnc(SCC(=O)Nc3ccc(OC)c(OC)c3)n2N)c1	none
CCOc1ccc(NC(=S)NN(C)C(=S)Nc2ccc(OCC)cc2)cc1	none
COc1ccc(-c2nnc(SCCC(=O)O)n2-c2ccccc2)cc1OC	Autofluor counter 25005
Cc1ccc(CNc2nc(C)nc3sc4c(c23)CCC4)cc1	BoNT A protease inconclusive, Autofluor counter 17440
